GALR2 agonist: GALR2 receptor agonists, primary screen, cell-based; GALR2-expressing cells, agonist activation read-out; activation, % (test concentration not listed); hit rate 0.48% among 140,000; AID 803, 2007; in the data active means activation above about 5%, passing the limit was not always enough;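 further: 0% = vehicle buffer wells and 100% = reference agonist at full effect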
GALR2 antag: GALR2 antagonists in receptor-expressing cells, primary screen | inhibition, % at 4 µM | hit rate 0.39% among 140,000 | antagonist mode | AID 828, 2007; in the data active means inhibition above about 27%;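 further: cells stimulated with galanin 1-16 at roughly its EC80; 0% = agonist challenge control and 100% = basal control without agonist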
MRP resist rev: reversal of MRP1-mediated doxorubicin resistance, primary screen, H69AR cells, doxorubicin co-treatment; H69AR cells + 2 uM doxorubicin, CellTiter-Glo, 72 h; differential viability (reversal), % at 10 µM; hit rate 0.04% among 85,000;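 active means viability drop by adding the cancer drug above about 55%, with treated viability meeting a 40% cutoff, limit read from the data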;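 further: viability without doxorubicin minus viability with 2 µM doxorubicin for each compound; larger differential means the compound sensitizes cells more to doxorubicin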
S1P2 antag: human S1P2 receptor antagonists, primary screen, cell-based. cell-based S1P2 antagonist assay, inhibition at 5 uM. Sphingosine 1-phosphate receptor 2 (Homo sapiens), O95136. hit rate 0.21% among 97,000. inhibition, % at 5 µM; in the data active means inhibition above about 45%;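 further: CRE beta-lactamase reporter cells expressing human S1P2 stimulated with S1P; 0% = agonist at EC80 alone and 100% = agonist plus reference antagonist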
Target sequence (O95136 whole entry, looked up): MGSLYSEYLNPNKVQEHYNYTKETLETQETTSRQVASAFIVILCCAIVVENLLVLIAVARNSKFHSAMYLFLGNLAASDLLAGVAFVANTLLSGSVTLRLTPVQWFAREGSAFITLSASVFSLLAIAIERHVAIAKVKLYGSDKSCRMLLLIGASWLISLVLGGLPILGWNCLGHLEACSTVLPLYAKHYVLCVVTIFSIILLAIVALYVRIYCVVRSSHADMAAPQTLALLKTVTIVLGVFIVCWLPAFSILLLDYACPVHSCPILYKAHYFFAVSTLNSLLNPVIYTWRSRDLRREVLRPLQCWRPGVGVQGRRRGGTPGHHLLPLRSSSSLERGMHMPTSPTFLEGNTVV
S1P2 ag: S1P2 receptor agonists, primary screen, cell-based; Sphingosine 1-phosphate receptor 2 (Homo sapiens), O95136; S1P2-expressing cell line, agonist reporter read-out; activation, % at 4.5 µM; hit rate 0.46% among 97,000; AID 729, 2007; in the data active means activation above about 16%;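 further: 0% = vehicle low control and 100% = maximal reference agonist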
MRP1 act: H69AR viability gain despite doxorubicin, primary screen, MRP-1 activator project, H69AR cells, CellTiter-Glo; AID 799, 2007; viability rescue; viability increase, % at 10 µM; hit rate 0.61% among 140,000;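 active means viability gain under doxorubicin at or above a set limit, the compound median plus 3 SD, cut at about 4.7% in these data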;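 further: MRP-1 overexpressing cells given doxorubicin 25 µM after compound pretreatment; 18-22 h compound pretreatment then 72 h with doxorubicin before readout; 0% = doxorubicin-only wells and 100% = vehicle-treated cells without doxorubicin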
* marks the source's active call; other numbers are inactive results; nt = not tested or not shown. Shown are actives, neighbours in structure and some others; about 1.8% of the full set was active somewhere.

SMILES | GALR2 agonist | GALR2 antag | MRP resist rev | S1P2 antag | S1P2 ag | MRP1 act
COc1ccc(OC)c(Nc2cc(-c3ccccc3)nc(N)n2)c1 | -1 | 11 | -19 | 4 | 0 | -1
CCC(=O)Nc1ccc(-c2nnc(SCC(=O)NCC3CCCO3)n2C)cc1 (stereo not given) | 0 | -10 | nt | nt | nt | 0
O=C(CCc1ccccc1)N/N=C/c1cc(Br)ccc1O | -1 | 6 | nt | nt | nt | 6.4*
COc1cc(C(=O)Nc2sc3c(c2C(=O)NCc2ccco2)CCCC3)cc(OC)c1OC | 0 | -7 | -3 | -21 | 23* | 0
CCc1nnc(NC(=O)C2CCCN2S(=O)(=O)c2ccc(C)cc2)s1 (stereo not given) | 0 | 1 | -12 | 18 | -3 | 6.8*
CCOC(=O)C1=C(C)N=C2SC(CC)C(=O)N2C1c1cccc(F)c1 (stereo not given) | -3 | -7 | 4 | -10 | 0 | 6.3*
C[C@H](C(=O)C=[N+]=[N-])N1C(=O)c2ccccc2C1=O | -1 | -3 | -1 | 0 | 0 | 12*
COc1ccc(/C=C/C(=O)NCCCc2ccccc2)cc1OC | 1 | 10 | nt | nt | nt | 1
Cc1cc(C)c2c(=O)[nH]c(=O)n(Cc3ccccc3)c2n1 | -3 | -1 | 5 | 6 | -1 | -4
Cn1c(-c2c(N)n(C3CCCC3)c3nc4ccccc4nc23)nc2ccccc21 | 0 | 21 | -12 | 93* | -15 | -3
N#CCC(CNc1ncc(C(F)(F)F)cc1Cl)OC(=O)c1ccc(Cl)cc1Cl (stereo not given) | -3 | 4 | nt | -4 | -2 | -4
CC(NC(=O)C(=O)NCCC1=CCCCC1)c1ccccc1 (stereo not given) | 0 | 2 | nt | nt | nt | 4
COC(=O)c1[nH]c2cc(OC)ccc2c1NC(=O)CCN1CCSCC1 | -1 | 12 | 0 | -20 | -10 | 0
CCCOc1ccccc1Cn1c(=O)oc2ccc(C)cc21 | 0 | 14 | 7 | -15 | 4 | 0
[O-][n+]1onc2c1CCc1c-2nn(-c2ccccc2Cl)[n+]1[O-] | -3 | 42* | nt | 24 | -9 | -3
C=CCc1c(C)nc(-c2ccccc2)nc1N/N=C/c1ccccc1 | 0 | 2 | nt | nt | nt | 8.5*
Cc1cccc(N=c2oc3cc(O)ccc3cc2C(N)=O)c1 | 66* | -28 | -2 | -43 | 30* | -6
CC(Oc1ccc(Cl)cc1Cl)C(=O)NC1CCSC1=O (stereo not given) | -4 | 0 | -9 | -17 | -7 | 12*
CC(C)Cn1c(N)c(C(=O)COC(=O)c2ccncc2)c(=O)n(C)c1=O | -1 | 2 | 2 | -13 | -3 | -2
CCCc1cc(-c2nc(-c3ccc(Br)cc3)cs2)ccn1 | -1 | 2 | nt | nt | nt | 5.0*
COc1ccc2[nH]c(=O)c(CN(Cc3ccc4c(c3)OCO4)C(C)=O)cc2c1 | -1 | -3 | -9 | -1 | -7 | 0
O=C1C(=O)N(CCCn2ccnc2)C(c2cccnc2)/C1=C(/O)c1ccc(Cl)cc1 (stereo not given) | nt | nt | 2 | nt | nt | nt
CCC1(C)Cc2c(sc3nnn(CC(=O)Nc4cccc5ccccc45)c(=O)c23)CO1 (stereo not given) | 0 | 7 | nt | -9 | -2 | -4
CCOc1cc(C2NC(=O)NC(C)=C2C(=O)NCc2ccccc2)c(Cl)cc1O (stereo not given) | -2 | 4 | 13 | -1 | -4 | -1
CC1CCCCN1C(=O)/C(=C\c1ccccc1)c1ccccc1 (stereo not given) | 1 | 7 | nt | 8 | -6 | -3
SMILES | GALR2 agonist | GALR2 antag | MRP resist rev | S1P2 antag | S1P2 ag | MRP1 act
COc1ccccc1NC(=O)c1ccc(-c2ccccc2F)o1 | -2 | 14 | -5 | -17 | -5 | -3
COc1ccc(Nc2nnc(Cc3ccc(Cl)cc3)c(=O)[nH]2)c(OC)c1 | -1 | 14 | 2 | nt | nt | 7.0*
O=C(N/N=C/C=C/c1ccccc1)C(O)c1ccccc1 (stereo not given) | -5 | 30* | nt | 9 | -5 | nt
CC(=O)/C(C#N)=C1\NC(=O)C(Cc2ccccc2)S1 (stereo not given) | -1 | 9 | 7 | 11 | -7 | 4.9*
Cc1ccc(/C=C2\SC(=S)N(CCC(=O)NNC(=O)c3cccnc3)C2=O)cc1 | -1 | 4 | nt | nt | nt | 8.7*
COc1cccc2c1C(=O)c1c(O)c3c(c(O)c1C2=O)C[C@@](O)(C(C)=O)C[C@@H]3O[C@H]1C[C@H](N)[C@H](O)[C@H](C)O1 | -2 | 98* | nt | nt | nt | nt
Cc1nc2ccccc2cc1OCc1ccc(Cl)cc1 | 0 | 20 | nt | 70* | -3 | 4
CCC(Sc1nc(-c2ccccc2)c(C#N)c(=O)[nH]1)C(=O)Nc1nnc(C)s1 (stereo not given) | -1 | 4 | nt | 9 | -3 | 6.4*
CCCCCCc1cc2cc(C(=O)Nc3ccccc3)c(=O)oc2cc1O | 0 | -7 | nt | nt | nt | -5
CCn1c2ccc(Cl)cc2c2nc3ccccc3nc21 | 0 | 5 | -13 | -39 | 43* | -4
CCOc1ccc(-c2nc(C#N)c(N3CCCCCC3)o2)cc1 | -1 | -2 | -10 | 15 | -3 | 5.7*
COc1ccc(C(=O)C(CN2CCOCC2)c2ccccc2)cc1F (stereo not given) | -1 | 33* | 1 | 7 | -5 | -3
CC(C)C(NC(=O)/C=C/c1cccc([N+](=O)[O-])c1)C(C)C | -2 | 4 | nt | nt | nt | -2
O=Cc1ccc(OCC(=O)NC(=O)NC2CCCCC2)cc1 | -1 | -13 | nt | 13 | -2 | 0
Cc1ccc(S(=O)(=O)N[C@@H](Cc2ccccc2)C(=O)CCl)cc1 | -2 | 6 | nt | nt | nt | -1
O=C(N/N=C/c1ccc[nH]1)c1ccc([N+](=O)[O-])cc1 | -1 | 3 | nt | nt | nt | 0
Cc1nc(OCc2ccccc2)c2sc3nc4c(cc3c2n1)COC(C)(C)C4 | -1 | -11 | 18 | -6 | -2 | 6.1*
COc1ccc(CN=C2NC(=O)CC(C(=O)Nc3ccc([N+](=O)[O-])cc3C)S2)cc1 (stereo not given) | -1 | -4 | nt | nt | nt | 4
C(=N\Nc1ccccc1)/c1ccc(N2CCOCC2)cc1 | -1 | 3 | nt | 19 | -5 | -1
Cc1nc(NC(=O)CSc2nnc(Cn3nnc4ccccc43)n2C)sc1C | -1 | -1 | nt | nt | nt | -2
CC/C(=C\C(=O)c1cccnc1)Nc1ccc(C)c(C)c1 | -1 | -6 | 2 | 2 | -4 | -1
CC(=O)NN1C(=O)/C(=C/c2ccc(C(C)C)cc2)SC1=S | 0 | -11 | nt | nt | nt | 4.7*
C=CCc1c(C)nc(-c2ccccc2)nc1Nc1ccccc1O | 0 | 10 | nt | nt | nt | -2
Cc1nc(/N=C(\N)NC(=O)N2c3ccccc3Sc3ccccc32)nc2ccccc12 | 1 | 11 | nt | nt | nt | 6.5*
CC(C)C(C)(C#N)NC(=O)CSc1nc2scc(-c3ccc(F)cc3)c2c(=O)n1Cc1ccccc1 (stereo not given) | 0 | 5 | nt | nt | nt | 1
CCn1c(C)cc(/C=C2\NC(=O)N(Cc3ccc(Cl)cc3)C2=O)c1C | 1 | -19 | nt | 17 | -3 | 9.5*
N#Cc1c(N)nc2c(c1-c1ccc3c(c1)OCO3)CCc1ccccc1-2 | 4.9* | -10 | nt | nt | nt | -5
Cc1nc([N+](=O)[O-])c(N2CCN(C)CC2)n1Cc1ccccc1 | -3 | 4 | 6 | 12 | -7 | -1

Bioassay records as filed in PubChem BioAssay.
